pPAFAH inh – pPAFAH (human) enzyme inhibition; inhibition, % at 3.39 µM; 330,000 compounds, 1.5% hits; AID 463082; Q13093; recombinant pPAFAH, FP-rhodamine probe fluorescence polarization;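 active = inhibition above the mean inhibition across the screen plus 3 SD, cut at about 25% in these data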;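 note: inhibitors block binding of the rhodamine activity-based probe so polarization drops; 0% = enzyme with DMSO and 100% = wells lacking pPAFAH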
PAFAH1B2 FP inh – inhibitors of human PAFAH1B2; recombinant PAFAH1B2, FP-rhodamine activity probe, fluorescence polarization; inhibition, % at 3.39 µM; 340,000 compounds, 1.2% hits; AID 492953;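 active = inhibition above the mean of all tested compounds plus 3 SD, cut at about 24% in these data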;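 note: 0% = enzyme with DMSO and 100% = wells lacking PAFAH1B2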
PAFAH2 FP inh – PAFAH2 (human) inhibition; recombinant PAFAH2, FP-rhodamine activity probe, fluorescence polarization; Q99487; inhibition, % at 3.39 µM; 340,000 compounds, 0.99% hits;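 active = inhibition above the mean over all tested compounds plus 3 SD, cut at about 30% in these data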;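 note: inhibitors block probe labeling of enzyme so polarization drops; 0% = enzyme with DMSO and 100% = wells lacking PAFAH2 protein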
PAFAH1B3 inh – PAFAH1B3 (human) inhibition; Q15102; 340,000 compounds, 0.28% hits; inhibition, % at 3.39 µM; recombinant PAFAH1B3, FP-rhodamine probe, fluorescence polarization;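 active = inhibition above the screen-wide average of all tested compounds plus 3 SD, cut at about 25% in these data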;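 note: 0% = enzyme with DMSO only and 100% = wells lacking PAFAH1B3 protein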
Target sequence (Q15102 whole entry, looked up): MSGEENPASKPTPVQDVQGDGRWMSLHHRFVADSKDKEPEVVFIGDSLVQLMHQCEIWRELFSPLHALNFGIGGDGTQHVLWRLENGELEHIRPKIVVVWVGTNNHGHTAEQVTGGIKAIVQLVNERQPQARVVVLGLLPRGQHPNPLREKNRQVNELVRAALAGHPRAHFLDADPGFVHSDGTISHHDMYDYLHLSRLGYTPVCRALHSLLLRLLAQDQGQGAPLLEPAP
Fam108B inh – Fam108B inhibition, counter-screen for RBBP9 inhibitors; recombinant Fam108B, FP-Rh probe fluorescence polarization; inhibition, % at 9.51 µM; 300,000 compounds, 0.33% hits; AID 1947;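 active = inhibition above the screen mean inhibition plus 3 SD, computed separately per campaign, cut at about 18% in these data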;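 note: inhibitors lower polarization as less probe binds the enzyme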
PME-1 primary – PME-1 (human) inhibition; Q9Y570; recombinant PME-1, FP-Rh probe fluorescence polarization; inhibition, % at 5.9 µM; 320,000 compounds, 0.53% hits; AID 2130;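 active = inhibition above the campaign mean of all compounds plus 3 SD, cut at about 26% in these data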;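 note: competitive labeling of PME-1 active site by serine hydrolase directed probe; 0% = PME-1 with DMSO and 100% = wells lacking PME-1 enzyme; inhibitors block probe labeling so polarization falls and inhibition rises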
Target sequence (Q9Y570 whole entry, looked up): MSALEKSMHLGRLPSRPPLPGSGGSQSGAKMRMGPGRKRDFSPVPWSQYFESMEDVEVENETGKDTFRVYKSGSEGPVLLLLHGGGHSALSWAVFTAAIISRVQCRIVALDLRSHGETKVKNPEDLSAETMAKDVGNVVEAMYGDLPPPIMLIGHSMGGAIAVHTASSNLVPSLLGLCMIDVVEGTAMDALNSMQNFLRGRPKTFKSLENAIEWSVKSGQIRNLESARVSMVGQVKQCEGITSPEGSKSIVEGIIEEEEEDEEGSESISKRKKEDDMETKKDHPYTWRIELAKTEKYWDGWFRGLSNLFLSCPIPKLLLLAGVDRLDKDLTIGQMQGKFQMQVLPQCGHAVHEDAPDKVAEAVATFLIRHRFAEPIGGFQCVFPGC
pPAFAH confirm – confirmation of human plasma PAF acetylhydrolase (pPAFAH) inhibitors. shares compounds with pPAFAH inh. 2,300 compounds, 72% hits. AID 463230. recombinant pPAFAH, FP-Rh probe fluorescence polarization. inhibition, % at 3.39 µM;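 active = mean inhibition of the triplicate above the hit cutoff set for the earlier primary screen, cut at about 25% in these data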;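 note: 0% = enzyme with DMSO and 100% = wells lacking pPAFAH enzyme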
* hit, by the source's call; . = no result given. Sampled rows, rich in hits. Any-hit rate of the full collection: about 2.9%.

SMILES	pPAFAH inh	PAFAH1B2 FP inh	PAFAH2 FP inh	PAFAH1B3 inh	Fam108B inh	PME-1 primary	pPAFAH confirm
CCN1CCN(CCNC(=O)c2ccc(CS(=O)c3ccc(Cl)cc3)o2)CC1 (stereo unspecified)	4.2	-2.9	-3.9	5.5	-2.2	-3.6	.
Cc1ccc(-n2ncc3c2CCCC3NC(=O)CSc2ccccn2)cc1C (stereo unspecified)	-3.5	-4.6	5.7	2.9	0.5	4.6	.
CCc1cc(=O)oc2cc(C)c(CN3CCCC(C)C3)c(O)c12 (stereo unspecified)	51.6*	-2.6	8.3	5.9	-4.7	-6.9	12.9
O=[N+]([O-])c1cc(/C=N\Nc2ccccn2)ccc1Cl	-1.1	4.2	2.5	7.4	1.5	5.0	.
O=C(CNC(=O)c1ccc(Cl)cc1)NCc1ccccn1	-7.4	0.2	6.0	6.2	.	-8.9	.
CCCc1cc(=O)oc2cc(C)cc(O)c12	5.7	7.3	1.4	10.9	-0.6	-1.9	.
Cc1nc2ccc(F)cc2cc1C(=O)NCc1ccco1	1.2	10.0	10.2	-1.7	3.1	-3.0	.
CC(=O)C1CCC2C3CC(O)C4=CC(=O)CCC4(C)C3C(=O)CC12C (stereo unspecified)	.	2.4	-2.2	1.6	.	.	.
O=c1oc2ccccc2c(O)c1Cc1cc(Cl)c2cccnc2c1O	50.2*	6.4	20.0	14.2	15.0	6.2	65.9*
COc1cccc(NC(=O)Nc2cc(C(=O)NC(C)C)ccc2N2CC3CC(C2)c2cccc(=O)n2C3)c1 (stereo unspecified)	73.7*	3.9	20.9	3.0	-4.5	-1.0	75.5*
COc1ccccc1/C=C1\SC(=S)N(CCC(=O)NNC(=O)c2ccccc2O)C1=O	35.4*	2.1	4.6	10.5	-6.5	-3.5	65.6*
O=C(Cc1cccc(C(F)(F)F)c1)NCc1ccc(Cl)cc1	-1.4	4.7	-1.9	6.6	2.1	6.9	.
CCC(Cc1c(I)cc(I)c(N)c1I)C(=O)O (stereo unspecified)	-2.2	-0.8	-2.8	-9.0	2.1	1.9	.
CN1CCN(CCCN2c3ccccc3Sc3ccc(C(F)(F)F)cc32)CC1	37.5*	3.1	-0.9	9.5	-1.6	2.9	30.3*
CC(C)N=c1scc(-c2ccco2)n1/N=C/c1ccc(O)c(O)c1	64.3*	1.2	3.9	5.9	2.5	-7.0	69.0*
CCC(C)c1ccccc1NC(=O)COC(=O)c1ccc2[nH]c3c(c2c1)CCCC3 (stereo unspecified)	38.5*	6.0	71.2*	7.7	7.4	18.6	29.1*
O=C(Oc1nsnc1N1CCOCC1)N1CCCCC1	57.1*	-2.1	8.4	6.6	1.8	2.7	50.1*
COc1ccc(N2CCN(c3nc4cc(C)ccc4cc3C=O)CC2)cc1	7.8	-1.0	-4.2	20.5	2.8	-0.5	.
Cc1nnc(NC(=O)c2sc3nc(-c4cccs4)cc(C(F)(F)F)c3c2N)s1	69.7*	1.7	14.7	11.2	4.7	17.3	73.1*
COc1ccc(NC(=O)COC(=O)/C=C/c2cccs2)c(OC)c1	6.8	6.8	12.4	12.8	.	3.2	.
O=[N+]([O-])c1c(NCCCO)cc(SCc2ccco2)c2nonc12	59.5*	6.2	1.1	9.2	6.8	-2.4	-2.2
CCN(CC)c1ccc(N=Cc2ccc([N+](=O)[O-])o2)cc1	43.1*	2.7	8.9	3.6	11.4	9.6	16.9
CCCCc1ccc(NC(=O)CSCc2cc(=O)[nH][nH]2)cc1	36.3*	8.6	-4.2	-1.1	3.8	-3.3	16.0
Cc1ccc(NC(=O)C(C)NC(=O)OCc2ccccc2)cc1C (stereo unspecified)	2.3	1.6	-0.1	8.3	-7.0	1.2	.
COc1ccc(N(CC(=O)Nc2cc(C)ccc2OC)S(=O)(=O)c2c(C)noc2C)cc1	44.7*	-0.4	0.8	3.9	-1.4	1.3	7.9
SMILES	pPAFAH inh	PAFAH1B2 FP inh	PAFAH2 FP inh	PAFAH1B3 inh	Fam108B inh	PME-1 primary	pPAFAH confirm
COc1ccc(NC(=O)c2cc(-c3ccco3)nc3ccccc23)cc1S(=O)(=O)N1CCOCC1	-13.4	2.3	10.6	7.3	5.4	-6.0	.
C=CCN=c1scc(-c2ccco2)n1/N=C/c1ccc(O)c(O)c1O	49.5*	-0.8	7.3	5.8	-5.7	29.2*	68.3*
COC(=O)[C@]1(C)N[C@H](c2ccc(-c3ccc(OC)cc3)cc2)[C@@H]2C(=O)N(C)C(=O)[C@@H]21	2.8	0.8	4.1	-1.1	.	.	.
CC(C)Cc1nnc(NC(=O)C23CC4CC(CC(C4)C2)C3)s1	-1.2	20.2	5.2	0.3	2.9	0.2	.
O=C(COc1ccc(Cl)cc1Cl)NN=C1CCCCC1	-1.1	0.1	15.2	6.2	-2.0	2.1	.
O=S1(=O)N=C(N/N=C/c2ccccn2)c2ccccc21	75.8*	1.3	1.8	16.5	0.5	-3.4	1.9
Cc1onc(-c2c(F)cccc2Cl)c1C(=O)N(Cc1ccccc1)C(C)C	3.0	4.3	6.7	0.5	-0.1	-2.3	.
Cc1cc(C(=O)CSc2ncccn2)c(C)n1-c1cccc(F)c1	6.6	4.3	-7.8	5.8	-1.4	-0.7	.
Nc1ccc2c(c1)C/C(=C/c1ccco1)C2=O	84.3*	-7.9	8.7	6.9	15.3	3.6	6.5
N#Cc1ccc(Nc2nc(-c3ccc(O)cc3O)cs2)cc1C(F)(F)F	35.2*	11.0	9.1	25.5*	.	60.8*	26.8*
O=C(CNC(c1ccccc1)c1ccccc1)Nc1ccccc1F	47.1*	5.9	5.8	-3.8	2.2	2.4	-4.0
N#Cc1c(SCC(=O)Nc2nccs2)sc2c(O)cc(=O)[nH]c12	37.4*	16.7	32.2*	21.8	4.9	-39.0	9.8
Cc1ccc(S(=O)(=O)N2[C@@H](c3ccc(C(C)(C)C)cc3)C(C(=O)O)=CC[C@H]2c2ccc3c(c2)OCO3)cc1	57.8*	92.3*	10.0	4.2	.	.	17.1
CCN(C(=O)COc1ccc(N(C)S(=O)(=O)c2ccc(NC(C)=O)cc2)cc1)C1CCCCC1	0.8	9.1	-1.5	6.8	.	.	.
Cc1cc2nc3c(=O)[nH]c(=S)[nH]c3nc2cc1NC(=O)C(F)(F)F	78.8*	5.1	-1.0	9.3	-0.9	9.3	5.1
Cc1cc(C)c(C)c(S(=O)(=O)NCCN2CCOCC2)c1C	0.5	3.8	11.4	2.6	-4.1	-2.2	.
Cc1cc(C(=O)OCC(=O)N2CC(=O)Nc3ccccc32)c(C)n1-c1ccc(F)cc1	37.3*	-1.6	1.7	0.1	-5.2	-4.6	30.3*
O=[N+]([O-])c1cc(-c2nnc(N3CCOCC3)c3ccccc23)ccc1N1CCOCC1	5.0	5.3	-4.3	7.2	-6.7	5.4	.
O=C(/C(=N\Nc1ccc([N+](=O)[O-])cc1)Sc1nnnn1-c1ccccc1)c1ccccc1	10.3	16.0	12.6	2.1	6.7	7.3	.
O=C1CN(C(=O)COC(=O)c2cccs2)c2ccccc2N1	0.3	1.7	3.3	-0.1	.	-0.2	.
Cc1cc(C)c(Cn2cnc3ccccc32)c(C)c1	5.6	-0.9	-2.3	3.3	3.0	3.7	.
COc1ccc(CCNC(=O)c2ccc3nc(-c4ccco4)c(-c4ccco4)nc3c2)cc1OC	44.0*	11.4	23.4	22.2	8.7	16.0	20.1
NS(=O)(=O)c1cccc(NC(=O)CNC(=O)CC23CC4CC(CC(C4)C2)C3)c1	4.3	13.0	1.5	3.2	-4.8	5.2	.

High-throughput results: PubChem, The Scripps Research Institute Molecular Screening Center
